Assay results reported in PubChem BioAssay AID743287 (Broad Institute, 2014).
Among all 370,000 compounds or so, about 2,300 (0.62%) were called active. Shown is part of a subset that was picked to be rich in actives. Values without a mark were called inactive.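 How the source made its calls: active means lowest replicate activation of at least 40%, so every replicate reaches that level; inactive means the rest.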

test: primary screen for activators of insulin secretion dependent on glucose, INS-1E cells, GLuc reporter luminescence (AID 743287); conditions: INS-1E GLuc reporter insulin secretion, 2-3 h, at 16.6 µM, active compounds read high;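 further: 0% = median of neutral control wells and 100% = median of IBMX positive control wells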

**Q.** For `C[C@H](O)C#Cc1ccc2c(c1)O[C@H](CN(C)C(=O)C1CCCCC1)[C@@H](C)CN([C@H](C)CO)S2(=O)=O`, which activation is on record?
**A.** 4.13%

**Q.** For `CNc1nc(-c2ccccc2)cc(-c2ccccc2)n1`, which activation is on record?
**A.** 50.3% (active)

**Q.** Which activation does the source give for `CO[C@H]1CN(C)C(=O)c2ccc(NC(=O)C3CCCC3)cc2OC[C@@H](C)NC[C@@H]1C` here?
**A.** -7.48%

**Q.** For `CCn1c(C)cc(=O)cc1-c1ccc(Cl)cc1`, which activation is on record?
**A.** 9.35%

**Q.** With `COC(=O)C1=C(C)N(Cc2ccc(F)cc2)C(=S)NC1c1cccc(Cl)c1` (stereo unspecified) as the molecule, how does the activation read?
**A.** -20.6%

**Q.** For `O=C(Nc1ccccc1F)N1CC(=O)N2[C@H](CO)[C@H](c3ccc(C#CC4CC4)cc3)[C@@H]2C1`, which activation is on record?
**A.** -9.47%

**Q.** For `CC(C)C#Cc1ccc([C@H]2[C@@H](C#N)N(C(=O)CN(C)C)[C@H]2CO)cc1`, which activation is on record?
**A.** 1.29%

**Q.** For `CC1(C(=O)NS(=O)(=O)c2ccccc2)CCN1C(=O)C1CCCCC1` (stereo unspecified), which activation is on record?
**A.** 4.33%

**Q.** For `COC(=O)c1c(C)oc(C)c1S(=O)(=O)Nc1ccc(C(C)C)cc1`, which activation is on record?
**A.** 52.6% (active)

**Q.** With `O=c1c2ccccc2c(-c2ccccc2)nn1-c1ccccn1` as the molecule, how does the activation read?
**A.** 53.1% (active)

**Q.** With `COC(=O)C1=C(C)N(Cc2cccc(C(F)(F)F)c2)C(=NCc2ccccc2)NC1c1ccccc1C(F)(F)F` (stereo unspecified) as the molecule, how does the activation read?
**A.** 198% (active)

**Q.** With `Cc1ccccc1S(=O)(=O)N1CC(=O)N2[C@H](CO)[C@@H](c3ccc(C#Cc4ccccc4)cc3)[C@H]2C1` as the molecule, how does the activation read?
**A.** -6.46%

**Q.** For `CC(C)(C(=O)N1CCC1(C)C(=O)NS(=O)(=O)c1ccc(Br)cc1)c1ccccc1` (stereo unspecified), which activation is on record?
**A.** 41.5% (active)

**Q.** Which activation does the source give for `c1ccc(-c2ccccc2OCCN2CCCCC2)cc1` here?
**A.** 53.2% (active)

**Q.** Which activation does the source give for `C[C@H]1CN([C@@H](C)CO)C(=O)Cc2cc(NC(=O)NC3CCCCC3)ccc2O[C@H]1CN(C)S(=O)(=O)c1ccccc1` here?
**A.** -7.37%

**Q.** For `CC1CC(=S)Nc2ccccc2N1Cc1ccccc1` (stereo unspecified), which activation is on record?
**A.** -14.5%

**Q.** For `C[C@@H]1CN([C@H](C)CO)C(=O)c2cc(NC(=O)NC3CCCCC3)ccc2O[C@@H]1CN(C)S(C)(=O)=O`, which activation is on record?
**A.** -8.57%

**Q.** With `COc1cc(/C=N/NC(=O)Nc2ccccc2)ccc1OCCOc1ccccc1C` as the molecule, how does the activation read?
**A.** 169% (active)

**Q.** With `CCCNC(=O)N1C[C@@H](O)COC[C@H]2O[C@H](CC(=O)N3CCC(Cc4ccccc4)CC3)CC[C@@H]21` as the molecule, how does the activation read?
**A.** 2.87%

**Q.** Which activation does the source give for `COc1ccc(CCNC(=O)CCC(=O)NC2CCCCC2)cc1OC` here?
**A.** -1.71%

**Q.** With `c1ccc(CCN2CN=C(Nc3nc4ccccc4o3)NC2)cc1` as the molecule, how does the activation read?
**A.** -24.2%

**Q.** With `COc1ccc2c3c([nH]c2c1)[C@@H](CO)N(C(=O)NC(C)C)CC31CN(C(=O)C2CCCC2)C1` as the molecule, how does the activation read?
**A.** 3.69%

**Q.** Which activation does the source give for `Cc1ccc(CNC(=O)c2ccccc2CCc2ccccc2)cc1` here?
**A.** -27.9%

**Q.** Which activation does the source give for `C[C@@H]1CN([C@@H](C)CO)S(=O)(=O)c2ccc(-c3ccncc3)cc2O[C@@H]1CN(C)C(=O)C1CCC1` here?
**A.** 7.69%

**Q.** Which activation does the source give for `O=C(C[C@H]1C[C@H]2c3cc(NC(=O)NC4CCCC4)ccc3O[C@H]2[C@@H](CO)O1)NCc1ccc(-c2ccccc2)cc1` here?
**A.** -0.703%

**Q.** Which activation does the source give for `CCCCCN1CC(O)=C(c2nc(-c3ccc(Cl)cc3)cs2)C1=N` here?
**A.** 35.7%

**Q.** For `CCN(CCO)C(=S)Nc1cc(C(=O)OC)ccc1C(=O)OC`, which activation is on record?
**A.** 18%

**Q.** For `O=C(COC(=O)c1ncc(Cl)c(Cl)c1Cl)NNC(=O)c1ccccc1`, which activation is on record?
**A.** -6.14%

**Q.** For `C[C@@H]1CN([C@@H](C)CO)C(=O)c2cccc(NC(=O)Nc3cccc4ccccc34)c2O[C@@H]1CN(C)CC1CC1`, which activation is on record?
**A.** 21.1%

**Q.** Which activation does the source give for `COc1ccc(CN(C)C[C@H]2Oc3ccc(NS(=O)(=O)c4c(C)noc4C)cc3CC(=O)N([C@H](C)CO)C[C@H]2C)cc1` here?
**A.** 6.22%

**Q.** Which activation does the source give for `CN(C)C(=O)c1ccc(-c2ccc(C3[C@@H]4CN(C(=O)Nc5ccccc5)C[C@H]3N4)cc2)cc1` (stereo partly specified) here?
**A.** -5.33%

**Q.** Which activation does the source give for `COc1ccc(CN2CCCCC2C)cc1OC` (stereo unspecified) here?
**A.** 11.6%

**Q.** With `C[C@@H]1CN([C@@H](C)CO)C(=O)c2cccc(NC(=O)C3CC3)c2O[C@@H]1CN(C)C` as the molecule, how does the activation read?
**A.** 21.1%

**Q.** With `C[C@@H]1CN([C@H](C)CO)C(=O)c2cccc(NC(=O)c3ccncc3)c2O[C@@H]1CN(C)S(=O)(=O)c1cn(C)cn1` as the molecule, how does the activation read?
**A.** 8.83%

**Q.** For `C[C@@H]1CN([C@@H](C)CO)C(=O)c2cccc(N(C)C)c2O[C@H]1CN(C)S(=O)(=O)c1cccs1`, which activation is on record?
**A.** 4.92%

**Q.** With `O=C(c1cnccn1)N1CC(=O)N2[C@H](C1)[C@@H](c1ccc(C3=CCCCC3)cc1)[C@@H]2CO` as the molecule, how does the activation read?
**A.** -9.9%

**Q.** For `Cc1ccc(S(=O)(=O)N(C)C[C@H]2Oc3c(NS(=O)(=O)c4ccc(Cl)cc4)cccc3C(=O)N([C@H](C)CO)C[C@@H]2C)cc1`, which activation is on record?
**A.** 11.6%

**Q.** Which activation does the source give for `C=CCn1c(SCc2ccccc2)nc2c1c(=O)[nH]c(=O)n2C` here?
**A.** 52% (active)

**Q.** With `COCC(=O)Nc1ccc2c(c1)OC[C@H](C)NC[C@@H](C)[C@H](OC)CN(C)C2=O` as the molecule, how does the activation read?
**A.** -5.25%

**Q.** Which activation does the source give for `COc1ccccc1C(=O)NC(=O)COC(=O)C1CC1` here?
**A.** -1.88%

**Q.** Which activation does the source give for `CC(=O)N(C)C[C@@H]1Oc2ccc(NC(=O)NC(C)C)cc2C(=O)N(C)C[C@H]1C` here?
**A.** 9.69%

**Q.** Which activation does the source give for `O=C(Cc1cccnc1)N1CC(=O)N2[C@@H](CO)[C@@H](c3ccc(C#CC4CCCCC4)cc3)[C@@H]2C1` here?
**A.** -3.29%

**Q.** For `COc1ccc(S(=O)(=O)N2CCOCC2)cc1NC(=O)Cc1c(F)cccc1Cl`, which activation is on record?
**A.** -12.7%

**Q.** For `CCOC(=O)C1(Cc2cccc(OC)c2)CCCN(S(=O)(=O)c2cccnc2)C1` (stereo unspecified), which activation is on record?
**A.** -3.61%

**Q.** For `CC(=O)Nc1cc(-c2cccc(CO)c2)cn2c(-c3cccc(C(F)(F)F)c3)cnc12`, which activation is on record?
**A.** -3.82%

**Q.** For `CN1CCCc2nc(-c3ccccc3)ccc21`, which activation is on record?
**A.** 15.2%

**Q.** Which activation does the source give for `C[C@@H]1CCCCO[C@@H](CN(C)C(=O)CCCN(C)C)[C@@H](C)CN([C@H](C)CO)C(=O)c2cc(NC(=O)CCCN(C)C)ccc2O1` here?
**A.** 12.7%

**Q.** For `Cc1ccc(-c2cc(=O)[nH]c(NCc3ccccc3)n2)cc1`, which activation is on record?
**A.** 0.61%

**Q.** Which activation does the source give for `O=C(N[C@H](Cc1ccccc1)C(=O)N1CCCN(Cc2cccs2)CC1)[C@H]1O[C@@H](n2ccc(=O)[nH]c2=O)[C@H](O)[C@@H]1O` here?
**A.** 13%

**Q.** With `COc1ccc(C(=O)OCC(=O)Nc2cccc(C(C)=O)c2)cc1OC` as the molecule, how does the activation read?
**A.** 67.3% (active)

**Q.** For `O=C(/C=C/c1ccc(Cl)cc1)Nc1ccc(Br)cn1`, which activation is on record?
**A.** 3.4%

**Q.** Which activation does the source give for `S=C(Cc1ccc(Cl)cc1)N1CCOCC1` here?
**A.** 9.43%

**Q.** For `COc1ccc2c3c([nH]c2c1)[C@H](CO)N(C(=O)Nc1ccc(F)cc1)CC31CCN(C(=O)Nc2c(C)noc2C)CC1`, which activation is on record?
**A.** -8.35%

**Q.** Which activation does the source give for `COc1ccc(COC(=O)c2n[nH]c3ccccc23)cc1F` here?
**A.** -12.2%

**Q.** For `CN(C)C(=O)C[C@H]1CC[C@@H](NC(=O)Nc2cccc(F)c2)[C@H](CO)O1`, which activation is on record?
**A.** 3.3%

**Q.** With `COCCNc1nc(N)c([N+](=O)[O-])c(NCCO)n1` as the molecule, how does the activation read?
**A.** 17.8%

**Q.** For `COc1cccc(CNC(=O)[C@@H]2[C@@H](CO)[C@@H]3Cn4c(ccc(-c5cccnc5)c4=O)[C@@H]3N2C)c1`, which activation is on record?
**A.** -0.31%

**Q.** With `CCC(=O)N1CCC2(CC1)CN(Cc1cc(F)ccc1F)[C@@H](CO)c1c2c2ccc(OC)cc2n1C` as the molecule, how does the activation read?
**A.** -0.065%

**Q.** Which activation does the source give for `O=C(CSc1nnnn1C1CCCC1)Nc1ccc2c(c1)OCCO2` here?
**A.** 4.25%

**Q.** With `COc1ccc(-c2ccccc2[C@@H]2[C@@H](C#N)N(C(=O)NC3CCCC3)[C@H]2CO)cc1` as the molecule, how does the activation read?
**A.** -19.5%

**Q.** Which activation does the source give for `O=C(NCCS(=O)(=O)NCc1ccc(Cl)cc1)c1ccccc1` here?
**A.** 18.7%

**Q.** With `Cc1ccc(S(=O)(=O)N(C)C[C@@H]2Oc3ccc(NC(=O)Nc4ccc(F)cc4)cc3C(=O)N([C@H](C)CO)C[C@@H]2C)cc1` as the molecule, how does the activation read?
**A.** -24.3%

**Q.** For `C=CCN(CC=C)S(=O)(=O)c1ccc(C(=O)Nc2sc3c(c2C(N)=O)CCCCC3)cc1`, which activation is on record?
**A.** 47.2% (active)

**Q.** Which activation does the source give for `COc1ccc(/C=C/C2=CC(C)(C)NC(=S)N2)c(OC)c1` here?
**A.** -2.56%

**Q.** Which activation does the source give for `COc1ccc(S(=O)(=O)N(C)C[C@H]2Oc3ccc(NS(=O)(=O)c4ccc(F)cc4)cc3C(=O)N([C@H](C)CO)C[C@H]2C)cc1` here?
**A.** -11.6%

**Q.** For `O=C(COc1ccccc1O)NC1CCCC1`, which activation is on record?
**A.** 11.6%

**Q.** With `CN(CCc1cnn(C)c1)Cc1cn(C)nc1-c1ccccc1F` as the molecule, how does the activation read?
**A.** -1.92%

**Q.** For `O=C(NCC[C@@H]1CC[C@@H](NS(=O)(=O)c2ccc(Cl)cc2)[C@@H](CO)O1)c1ccccc1F`, which activation is on record?
**A.** 6.92%

**Q.** Which activation does the source give for `S=c1[nH]nc(-c2ccccc2)n1/N=C/c1c[nH]c2ccccc12` here?
**A.** 41.8% (active)

**Q.** For `O=C(COC(=O)c1cccc(Cl)c1)Nc1ccc2[nH]c(=O)[nH]c2c1`, which activation is on record?
**A.** 5.13%

**Q.** With `COC(=O)C1=C(C)N(Cc2ccccc2)C(=NCCCOC(C)C)N[C@H]1c1ccccc1` as the molecule, how does the activation read?
**A.** -19.7%

**Q.** Which activation does the source give for `COc1ccc2c3c([nH]c2c1)[C@H](CO)N(S(=O)(=O)c1cn(C)cn1)CC31CCN(CC2CC2)CC1` here?
**A.** 15.9%

**Q.** With `C[C@@H]1CCCCO[C@H](CN(C)C(=O)Cc2ccccc2)[C@H](C)CN([C@@H](C)CO)C(=O)c2cc(NS(=O)(=O)c3ccc(F)cc3)ccc2O1` as the molecule, how does the activation read?
**A.** -21.1%

**Q.** With `CCCSc1nc2[nH]ncc2c(=O)[nH]1` as the molecule, how does the activation read?
**A.** 53.9% (active)

**Q.** Which activation does the source give for `CCN(CC)S(=O)(=O)c1ccc2nc(COC(=O)c3n[nH]c4ccccc34)[nH]c2c1` here?
**A.** 57.7% (active)

**Q.** Which activation does the source give for `CC(C)NC(=O)N1CCCCN2[C@H](CO)[C@@H](c3ccc(Br)cc3)[C@H]2C1` here?
**A.** 1.31%
